rCAG binder: binders of r(CAG) RNA repeats, primary screen, biochemical, fluorescence | r(CAG) RNA repeat, TO-PRO-1 dye displacement fluorescence | inhibition, % at 3 µM | 1.3% of 370,000 active | AID 651821, 2012;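 active = inhibition above the plate cutoff, the mean of all test compounds on that plate plus 3 SD, cut at about 35% in these data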;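 note: 0% = DMSO alone and 100% = 100 µM mitoxantrone as full dye displacement; higher means more dye released from RNA so lower well fluorescence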
PRMT1 FP inh: PRMT1 methyltransferase inhibitors, primary screen, biochemical, fluorescence polarization; inhibition, % at 2.79 µM; 1.3% of 370,000 active; AID 652257, 2013; recombinant PRMT1, activity-based probe fluorescence polarization; Protein arginine N-methyltransferase 1 (Homo sapiens), Q99873;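 active = inhibition above about 21% made by adding two undisclosed values, limit read from the data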
TLR9-MyD88 inh: inhibitors of TLR9-MyD88 association in cells, primary screen, cell-based, CHO, BLA complementation, fluorescence. Toll-like receptor 9 (Homo sapiens) + Myeloid differentiation primary response protein …. CCF4 FRET ratio. inhibition, % at 4.98 µM. 0.21% of 340,000 active;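 active = inhibition above the mean over all tested compounds plus 3 SD, cut at about 21% in these data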;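 note: 0% = DMSO only wells and 100% = clavulanate BLA inhibitor control wells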
NOD2 RIPK2 PPI: NOD2-RIPK2 binding disruptors in cells, primary screen, fluorescence, CHO cells, BLA complementation; inhibition, % at 4.98 µM; CCF4 ratio; 0.38% of 360,000 active; Receptor-interacting serine/threonine-protein kinase 2 (Homo sapiens), O43353; in the data active = inhibition above about 21%;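 note: 0% = vehicle only and 100% = reference blocker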
TLR4 MyD88 comp: inhibitors of TLR4-MyD88 association in cells, primary screen, cell-based, HeLa CL3-4, BLA complementation, FRET ratio | 0.18% of 200,000 active | inhibition, % at 8.4 µM | HeLa CL3-4 TLR4/MyD88 BLA complementation | Toll-like receptor 4 (Homo sapiens) + Myeloid differentiation primary response protein …; in the data active = inhibition above about 25%;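 note: 0% = vehicle and 100% = reference inhibitor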
ABHD5 PLIN5 PPI: ABHD5-PLIN5 interaction inhibitors, primary screen, cell lysate, split luciferase complementation, luminescence. Perilipin-5 (Homo sapiens) + 1-acylglycerol-3-phosphate O-acyltransferase ABHD5 (Homo …. Split G. princeps luciferase complementation, 4 h. inhibition, % at 4 µM. 0.78% of 360,000 active;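 active = inhibition above the mean inhibition across every tested compound plus 3 SD, cut at about 22% in these data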;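 note: 0% = DMSO only wells and the 100% control is not disclosed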
ABHD5 PLIN5 conf: ABHD5-PLIN5 interaction inhibitors, confirmation, biochemical, luminescence. 67% of 2,200 active. inhibition, % at 4 µM. shares compounds with ABHD5 PLIN5 PPI. AID 651612, 2012; in the data active = inhibition above about 23%;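 note: 0% = DMSO vehicle wells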
HNF4 split-luc: HNF4 dimerization inhibitors, counter-screen for ABHD5-PLIN5 interaction inhibitor project, biochemical, split-luciferase complementation, luminescence. shares compounds with ABHD5 PLIN5 PPI. inhibition, % at 4 µM. 77% of 2,200 active;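 active = mean inhibition across replicate wells exceeding the computed hit threshold, cut at about 13% in these data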;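 note: light from luciferase halves that rejoin when HNF4 fusion proteins dimerize; 0% = DMSO only wells and the 100% control is not given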
Target sequence (P41235 whole entry, looked up, the tested form may be a part): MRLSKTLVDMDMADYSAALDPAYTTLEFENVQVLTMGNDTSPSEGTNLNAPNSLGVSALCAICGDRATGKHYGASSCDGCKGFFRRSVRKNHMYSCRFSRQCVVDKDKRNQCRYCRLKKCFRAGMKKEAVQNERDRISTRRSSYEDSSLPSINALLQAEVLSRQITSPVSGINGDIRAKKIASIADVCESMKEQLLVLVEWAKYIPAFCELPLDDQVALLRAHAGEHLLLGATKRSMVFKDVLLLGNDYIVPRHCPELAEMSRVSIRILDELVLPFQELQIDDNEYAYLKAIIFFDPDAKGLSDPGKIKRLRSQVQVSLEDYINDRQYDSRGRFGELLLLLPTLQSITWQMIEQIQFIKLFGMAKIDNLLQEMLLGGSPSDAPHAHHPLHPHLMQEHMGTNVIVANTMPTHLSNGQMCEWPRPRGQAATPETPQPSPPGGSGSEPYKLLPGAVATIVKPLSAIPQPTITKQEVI
An asterisk follows results filed as active. Compounds with a hit are over-represented: about 3.3% of the library has one in this group of screens.

Results for O=c1[nH][nH]c2c1[C@H](c1ccc(F)cc1)O[C@H](C1CCCCC1)C2 ?
rCAG binder: 13.8; PRMT1 FP inh: 0.9; NOD2 RIPK2 PPI: -3.8; ABHD5 PLIN5 PPI: 27.9*; ABHD5 PLIN5 conf: 8.9; HNF4 split-luc: 26.4*

What do the screens show for `Cc1cc(C)c(C(=O)/C=C/c2cccc3ccccc23)c(=O)[nH]1`?
rCAG binder: 7.0; PRMT1 FP inh: -0.8; TLR9-MyD88 inh: 14.5; NOD2 RIPK2 PPI: 7.4; TLR4 MyD88 comp: 1.3; ABHD5 PLIN5 PPI: 53.9*; ABHD5 PLIN5 conf: 63.8*; HNF4 split-luc: 61.2*

Results for O=C(O)Cc1ccc(NS(=O)(=O)c2ccccc2Cl)cc1 ?
rCAG binder: 0.6; PRMT1 FP inh: 0.0; NOD2 RIPK2 PPI: -0.4; TLR4 MyD88 comp: -8.4; ABHD5 PLIN5 PPI: -5.1

How did Cc1ccc(C(=O)/C=C/c2ccccc2[N+](=O)[O-])cc1 do in these assays?
rCAG binder: 0.2; PRMT1 FP inh: -0.5; TLR9-MyD88 inh: 4.8; NOD2 RIPK2 PPI: 0.7; TLR4 MyD88 comp: 4.4; ABHD5 PLIN5 PPI: 51.7*; ABHD5 PLIN5 conf: 84.5*; HNF4 split-luc: 78.1*

What do the screens show for `Cc1ccc(S(=O)(=O)c2cc(C)cc(S(=O)(=O)Nc3ccc(C(=O)O)cc3)c2C)cc1`?
rCAG binder: 11.2; PRMT1 FP inh: 3.0; TLR9-MyD88 inh: -10.4; NOD2 RIPK2 PPI: -9.8; ABHD5 PLIN5 PPI: 4.2

What do the screens show for `Cc1c(Cl)cccc1-n1cnc(=O)c2ccccc21`?
rCAG binder: -3.3; PRMT1 FP inh: 1.9; TLR9-MyD88 inh: -0.9; NOD2 RIPK2 PPI: -8.7; ABHD5 PLIN5 PPI: -3.3

Results for O=C(c1ccco1)N1CCN(S(=O)(=O)c2ccc(Oc3ccccc3)cc2)CC1 ?
rCAG binder: -5.4; PRMT1 FP inh: -2.5; TLR9-MyD88 inh: -4.8; NOD2 RIPK2 PPI: 5.6; TLR4 MyD88 comp: 0.3; ABHD5 PLIN5 PPI: 49.6*; ABHD5 PLIN5 conf: 8.3; HNF4 split-luc: 17.6*

What do the screens show for `CCCCC(=O)Nc1cccc(C(=O)Nc2ccccc2C(=O)O)c1`?
rCAG binder: 19.7; PRMT1 FP inh: 3.0; TLR9-MyD88 inh: -0.1; NOD2 RIPK2 PPI: 3.3; TLR4 MyD88 comp: 0.7; ABHD5 PLIN5 PPI: 94.9*; ABHD5 PLIN5 conf: 3.2; HNF4 split-luc: 1.4

What do the screens show for `COc1cc(C2c3cc4c(cc3OC(NCCc3ccccc3)C2C)OCO4)cc(OC)c1OC` (configuration not stated)?
rCAG binder: 1.5; PRMT1 FP inh: -3.1; TLR9-MyD88 inh: -4.9; NOD2 RIPK2 PPI: -2.8; ABHD5 PLIN5 PPI: 6.4

What do the screens show for `Cc1ccc(-c2nc(CS(=O)(=O)CC(=O)NC3CCCCCC3)c(C)o2)cc1`?
rCAG binder: -0.8; PRMT1 FP inh: -1.5; TLR9-MyD88 inh: 8.3; NOD2 RIPK2 PPI: -9.9; ABHD5 PLIN5 PPI: 6.6

What do the screens show for `CCOC(=O)C1CCCN(C(=O)c2cc(Nc3ccc(OC)c(OC)c3)nc3ccccc23)C1` (configuration not stated)?
rCAG binder: -6.1; PRMT1 FP inh: -0.2; TLR9-MyD88 inh: -4.5; NOD2 RIPK2 PPI: -2.5; TLR4 MyD88 comp: 1.8; ABHD5 PLIN5 PPI: 29.1*; ABHD5 PLIN5 conf: 45.0*; HNF4 split-luc: 1.8

Results for COc1ccc(-n2ccc(=O)c(C(=O)Nc3ccc(S(=O)(=O)Nc4nccs4)cc3)n2)cc1 ?
rCAG binder: 18.5; PRMT1 FP inh: -2.0; TLR9-MyD88 inh: -4.0; NOD2 RIPK2 PPI: 0.5; ABHD5 PLIN5 PPI: -11.1

Results for CCOc1ccc(/C=N/NC(=O)c2cc(-c3ccco3)nc3ccccc23)cc1 ?
rCAG binder: 10.5; PRMT1 FP inh: 2.2; TLR9-MyD88 inh: 7.4; NOD2 RIPK2 PPI: -4.7; TLR4 MyD88 comp: -15.4; ABHD5 PLIN5 PPI: 6.2

How did O=c1c2ccccc2nc2ccc(NCc3ccco3)nn12 do in these assays?
rCAG binder: 1.2; PRMT1 FP inh: 10.4; TLR9-MyD88 inh: 2.6; NOD2 RIPK2 PPI: 2.1; TLR4 MyD88 comp: -6.2; ABHD5 PLIN5 PPI: 31.4*; ABHD5 PLIN5 conf: 72.4*; HNF4 split-luc: 79.9*

How did N#CC1=C(Nc2ccccc2Cl)SC2(CCCC2)NC1=O do in these assays?
NOD2 RIPK2 PPI: 4.9; ABHD5 PLIN5 PPI: 33.0*; ABHD5 PLIN5 conf: -1.7; HNF4 split-luc: 19.2*

What do the screens show for `Cc1ccc(C(=O)/C=C/c2ccc(Br)cc2)o1`?
rCAG binder: -3.0; PRMT1 FP inh: 3.9; TLR9-MyD88 inh: -11.4; NOD2 RIPK2 PPI: 5.9; TLR4 MyD88 comp: 12.0; ABHD5 PLIN5 PPI: 52.5*; ABHD5 PLIN5 conf: 85.4*; HNF4 split-luc: 60.8*

How did O=C(COc1ccccc1)Nc1ccccc1Cl do in these assays?
rCAG binder: 3.1; PRMT1 FP inh: 4.5; TLR9-MyD88 inh: -0.2; NOD2 RIPK2 PPI: -6.5; TLR4 MyD88 comp: -16.1; ABHD5 PLIN5 PPI: -3.4

Results for CN1C/C(=C/c2cccnc2)C(=O)/C(=C/c2cccnc2)C1 ?
rCAG binder: -0.9; PRMT1 FP inh: -1.7; TLR9-MyD88 inh: 6.4; NOD2 RIPK2 PPI: -4.3; TLR4 MyD88 comp: -0.9; ABHD5 PLIN5 PPI: 65.9*; ABHD5 PLIN5 conf: 99.8*; HNF4 split-luc: 91.6*

Results for CCOC(=O)C1=CCN(S(=O)(=O)c2ccccc2F)C1c1ccc(Cl)c(Cl)c1 (configuration not stated) ?
rCAG binder: 4.0; PRMT1 FP inh: -0.8; NOD2 RIPK2 PPI: 0.3; ABHD5 PLIN5 PPI: -1.1

Results for CC1(C)COC(/C=C/c2cccc([N+](=O)[O-])c2)=N1 ?
rCAG binder: -5.4; PRMT1 FP inh: 0.8; TLR9-MyD88 inh: -0.8; NOD2 RIPK2 PPI: -5.5; TLR4 MyD88 comp: 6.1; ABHD5 PLIN5 PPI: 28.8*; ABHD5 PLIN5 conf: 45.7*; HNF4 split-luc: 49.1*

How did N=c1n(Cc2ccccc2)c2ccccc2n1CC(O)c1ccco1 (configuration not stated) do in these assays?
rCAG binder: 10.0; PRMT1 FP inh: -0.5; TLR9-MyD88 inh: -7.8; NOD2 RIPK2 PPI: -5.8; TLR4 MyD88 comp: 3.0; ABHD5 PLIN5 PPI: 23.4*; ABHD5 PLIN5 conf: 8.0; HNF4 split-luc: 14.8*

How did COc1ccc(/C=C(/C(=O)c2cccs2)N2C=CC=CC2=C(C#N)C#N)cc1 do in these assays?
rCAG binder: 3.6; PRMT1 FP inh: 5.8; TLR9-MyD88 inh: 15.4; NOD2 RIPK2 PPI: 0.1; TLR4 MyD88 comp: -4.9; ABHD5 PLIN5 PPI: 33.2*; ABHD5 PLIN5 conf: 58.9*; HNF4 split-luc: 80.8*

Assay outcomes from PubChem.
